According to PubChem BioAssay AID624300 (Southern Research Specialized Biocontainment Screening …, 2012):
About 360 (15%) of roughly 2,400 compounds were called active.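 How the source made its calls: active means viability falls under 70% at one or more tested concentrations, taken as toxicity; inactive means viability stays over 70% at every dose.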 The list is a sample of the results. Results with a measured potency or affinity are listed apart.

assay: HeLa cell cytotoxicity, dose response, cytotoxicity control for MgcRacGAP inhibitor project (AID 624300); details: CellTiter-Glo luminescence, 24 h; series mostly up to 100 µM

SMILES	outcome
COc1ccc(C(=O)Nc2ccc(N3CCCCCC3)cc2)cc1S(=O)(=O)N1CCOCC1	inactive
CCOc1ccc(Nc2n[nH]c(=S)s2)cc1	inactive
COc1cc(/C=N\NC(=O)CNC(=O)C(c2ccccc2)c2ccccc2)ccc1O	inactive
CSc1ncnc2c1ncn2CCCNc1ccc(C)c(C)c1	inactive
CCOC(=O)c1sc(/N=C/c2c(O)ccc3ccccc23)cc1C	inactive
Nc1ccc(Nc2nc(-c3cc4ccccc4oc3=O)cs2)cc1	inactive
Nc1ccc2c(c1Br)Cc1ccccc1-2	inactive
COc1cc(CN2CCN(Cc3ccc(C(F)(F)F)cc3)CC2)cc(OC)c1OC	inactive
Nc1c(Cl)cc(NC(=O)c2ccccc2C(=O)O)cc1Br	inactive
COc1ccc2c(c1OC)C(=O)OC2CC(=O)c1ccc(O)c(O)c1 (centres undefined)	inactive
O=C(/C=C/c1ccc(O)c(O)c1)NC(=O)c1ccccc1O	inactive
COc1ccc(/C=N/NC(=O)c2ccc(CSc3nc(C)cc(C)n3)cc2)cc1O	inactive
O=C(COc1cccc2cccnc12)N/N=C/c1ccc(O)cc1	inactive
O=C(Nc1ccccc1)c1cccc(-c2nnc(-c3ccccc3)o2)c1	inactive
COc1ccc(NC(=O)c2cccc(-c3ccc(O)cc3)c2)cn1	inactive
O=C(CN1CCCCCC1)NCC1CCCO1 (centres undefined)	inactive
C#CCOCCOCCOCCNc1nc(N2CCN(C(=O)C([C@@H](C)O)n3cc([C@@H](N)CCCCN)nn3)CC2)nc(N2CCN(C(=O)[C@H](CO)n3cc([C@@H](N)C(C)C)nn3)CC2)n1 (some centres undefined)	inactive
OCCN(C=NC1=NN(c2cccc(C(F)(F)F)c2)CC1)CCO	inactive
O=C(N/N=C/c1ccc(O)c(O)c1)c1ccc(-n2cnnn2)cc1	inactive
Cc1cc(-c2n[nH]c(=S)n2/N=C/c2sccc2C)n[nH]1	inactive
COc1ccc(NCCC#N)cc1	inactive
COc1ccc(NC2CCCN(C(=O)c3cccc(N(C)C)c3)C2)cc1 (centres undefined)	inactive
CCOc1cc(N2CCOCC2)c(OCC)cc1NCC(=O)N1CCN(Cc2ccccc2)CC1	inactive
Cc1[nH]n(-c2ccccc2)c(=O)c1/C=N/N(C)c1ccccc1	inactive
Nc1ccc(N2CCN(c3cccc(Cl)c3)CC2)cc1	inactive

SMILES	outcome
Brc1cccc(OCCN2CCOCC2)c1	inactive
CCS(=O)(=O)NC(C)C(c1cccs1)N1CCN(c2ccc(OC)cc2)CC1 (centres undefined)	inactive
O=C1CCCCCN1Sc1ccccc1	inactive
C=C1c2cccc(O)c2C(O)=C2C(=O)[C@]3(O)C(O)=C(C(N)=O)C(=O)[C@@H](N(C)C)[C@@H]3[C@@H](O)[C@H]12	inactive
CCOc1cc(-c2cc(-c3ccccc3)nc(N)c2C#N)ccc1O	inactive
CCOc1cc(-c2cc(-c3ccc(N)cc3)nc(N)c2C#N)ccc1O	inactive
CCOc1cc(/C=N/NC(=O)c2ccccc2-n2cccc2)ccc1O	inactive
Nc1ccc2nc(-c3ccc(Cl)cc3)[nH]c2c1	inactive
Nc1ccc2nc(-c3cccnc3)[nH]c2c1	inactive
COc1cc(CNC2CCCCC2OC)cc(OC)c1 (centres undefined)	inactive
COc1ccc2c3c(cccc13)N(C)N=C2C	inactive
Cc1cccc(N2CCC(N=CN(C)C)=N2)c1	inactive
CCOC(=O)N/N=C/c1ccc(N(CC)CC)cc1O	inactive
O=C(CCC(=O)Nc1ccc(F)cc1)N/N=C/c1ccc(O)cc1	inactive
Cc1cc(N2CCCC2)ccc1NC(=O)CN1C(=O)NC2(CCCCC2)C1=O	inactive
COc1ccc(CN(C)CCc2ccccn2)cc1OC	inactive
COc1cc(CN(C)CCc2ccccn2)cc(OC)c1OC	inactive
COc1cc(/C(C)=N/N2CCN(Cc3ccc(C)cc3)CC2)ccc1O	inactive
O=C(CN1CCN(S(=O)(=O)c2ccccc2F)CC1)N1CCc2ccccc2C1	inactive
O=c1c2sc3ccccc3c2[nH]c(=S)n1CCN1CCOCC1	inactive
O=C(O)CCCn1c(=S)[nH]c2c(sc3ccc([N+](=O)[O-])cc32)c1=O	inactive
COc1cc(/C=N/NC(=O)c2cnccn2)ccc1O	inactive
CC1CN(CCCCN2C(=O)c3ccccc3C2=O)CC(C)O1 (centres undefined)	inactive
CCCCN(CCCC)CCNC(=O)CSCc1ccc(C)cc1	inactive
CCCCN(CC)CCNC(=O)CCC(=O)Nc1ccc2nc(N3CCN(C)CC3)cc(C)c2c1	inactive

SMILES	outcome
CC1(C)Nc2cccc3cccc(c23)N1	inactive
COc1ccc(Br)cc1CN1CCC(N2CCCC2)CC1	inactive
CCOc1ccc(NCc2cccn2-c2nnc(N3CCC(C(=O)NCCCN4CCCCC4)CC3)s2)cc1	inactive
CC(/C=C/c1ccc(O)cc1)=N/O	inactive
COc1ccc(NC2CCCN(C(=O)CSc3ccccc3)C2)cc1OC (centres undefined)	inactive
Cc1ccc(/C=C2/C(=O)c3ccc(C(=O)O)cc3C2=O)o1	inactive
Cc1ccc(/C=C2/C(=O)ON=C2c2ccccc2)o1	inactive
CC1(C)OC(=O)C(=Cc2ccc(-c3ccc(S(N)(=O)=O)cc3)o2)C(=O)O1	inactive
O=S(=O)(O)c1cc(O)c2cc(Nc3ccccc3)ccc2c1	inactive
Nc1ccccc1Nc1cccc(C(F)(F)F)c1	inactive
CCOC(=O)c1[nH]c2ccc(C)cc2c1N	inactive
COc1cc(/C=C/C(=O)OCc2cn3cc(Cl)ccc3n2)ccc1O	inactive
Cc1oc(-c2ccccc2)cc1C(=O)Nc1ccc(N(C)C)cc1	inactive
O=C(Nc1ccc(Nc2ccccc2)cc1)C1CC1	inactive
CC(=O)Nc1ccc(Nc2ccccc2)cc1	inactive
O=C(O)c1ccccc1C(=O)Nc1ccc(Nc2ccccc2)cc1	inactive
CCN1CCN(c2ccc(N=Cc3ccc(O)cc3O)cc2)CC1	inactive
Cc1ccc(C)c(OCCCCN2CCCCC2)c1	inactive
CCOc1cc(/C=C/c2cccc[n+]2C)ccc1O	inactive
c1csc(CNc2ccc3c(c2)OCCO3)c1	inactive
Cc1ccc(S(=O)(=O)Oc2ccc(/C=C3\C(=N)N4N=C(S(C)(=O)=O)SC4=NC3=O)cc2)cc1	inactive
CCN(CC(=O)NCc1ccc(F)cc1)C(=O)CN1CCN(c2ccc(OC)cc2)CC1	inactive
O=C(CNCC1CCCO1)Nc1ccc(N2CCCCCC2)cc1 (centres undefined)	inactive
Cc1ccccc1N1C(S)=C(C#N)C(=O)NC1c1cccs1 (centres undefined)	inactive
